# Measured values published in the supplement of paper PMC10042075.
# “And” between values parts separate entries of the source, which are not always exact repeats. Equal values may be shown once. Where a name gives a salt, the structure may show the parent alone.
# Tested on: LASCPC-01
# Assay: cell viability relative to DMSO control (fraction); higher = less growth inhibition (more viable cells)
# Settings: 2 µM; 72 h
# Procedure: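 High-throughput single-dose screen in the LASCPC-01 NEPC cell line in 384-well plates. Cells were treated with each compound at 2 µM for 72 h, and viability was read by CellTiter-Glo luminescence. Values are normalised to the DMSO control (compound/DMSO) from three replicates; only the 5-HT-related subset of the 7315-compound library is given.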
row,SMILES,cell viability
1,CC(N)Cc1c[nH]c2ccc(O)cc12 (stereo not drawn) [alpha-Methyl-5-hydroxytryptamine maleate],1.03
2,COc1cc(N)c(Cl)cc1C(=O)NC1CN2CCC1CC2 (stereo not given) [Zacopride hydrochloride],0.366
3,Clc1ccc([C@]23CNC[C@H]2C3)cc1Cl [Amitifadine hydrochloride],0.896
4,CNCCc1c[nH]c2ccc(O)cc12 [N-omega-Methyl-5-hydroxytryptamine oxalate salt],1.11
5,COc1cc2c3c(c1OC)-c1ccccc1C[C@H]3N(C)CC2 [Nuciferine],0.818
6,COc1ccc(C(CN(C)C)C2(O)CCCCC2)cc1 (stereo not given) [Venlafaxine],1.04
7,CN1C[C@H](CNC(=O)OCc2ccccc2)C[C@@H]2c3cccc4c3c(cn4C)C[C@H]21 [Metergoline],0.997
8,"CC(N)Cc1cccc(C(F)(F)F)c1 (single isomer, unassigned; (+)) [(+)-Norfenfluramine hydrochloride]",1.09
9,CC[C@@H](CO)NC(=O)[C@@H]1C=C2c3cccc4c3c(cn4C)C[C@H]2N(C)C1 [Methysergide maleate],1.1
10,CN1CCN(c2nc3ccccc3nc2Cl)CC1,0.966
11,CN1C[C@H](C(=O)N[C@]2(C)O[C@@]3(O)[C@@H]4CCCN4C(=O)[C@H](Cc4ccccc4)N3C2=O)C[C@@H]2c3cccc4[nH]cc(c34)C[C@H]21 [Dihydroergotamine methanesulfonate],1.18
12,c1ccc2c(N3CCNCC3)cccc2c1 [1-(1-Naphthyl)piperazine hydrochloride],1.08
13,COc1ccccc1N1CCNCC1 [1-(2-Methoxyphenyl)piperazine hydrochloride],0.869
14,C[C@H](N)CN1CCc2ccc(Br)cc21 [VER-3323 hemifumarate salt],1.16
15,COc1ccc2[nH]cc(C3=CCNCC3)c2c1,0.776
16,CN1CCC(c2c[nH]c3ccc(O)cc23)CC1,0.966 and 0.511
17,N#Cc1ccc(N2CCN(C(=O)COc3ccc4[nH]cc(CCN)c4c3)CC2)cc1 [Donitriptan monohydrochloride],1.08
18,NCCc1c[nH]c2ccc(O)cc12 [Serotonin hydrochloride],0.606
19,CCCN(CCC)C1CCc2cccc(O)c2C1 (stereo not given),0.92
20,CC(N)Cc1c[nH]c2ccc(OCc3cccs3)cc12 (stereo not given),1.18

row,SMILES,cell viability
1,C[N+]1(C)C2CCC1CC(OC(=O)c1c[nH]c3ccccc13)C2 (stereo not given) [3-Tropanylindole-3-carboxylate methiodide],0.906
2,CN1CCC[C@@H]1Cc1c[nH]c2ccc(Nc3ncccc3[N+](=O)[O-])cc12,0.897
3,O=c1ccc2cc3ccoc3c(O)c2o1 [Xanthotoxol],1.15
4,CCCN(CCC)[C@@H]1CCc2cccc(O)c2C1 [R-(+)-8-Hydroxy-DPAT hydrobromide],1.03
5,NCCc1c[nH]c2ccccc12 [Tryptamine hydrochloride],0.96
6,COc1ccc2[nH]cc(CCN)c2c1 [O-Methylserotonin hydrochloride],0.981
7,C[C@H]1CNCCc2ccc(Cl)cc21 [Lorcaserin HCl],1.18
8,O=S1(=O)N(CCN2CC=C(c3c[nH]c4cc(F)ccc34)CC2)c2cccc3c2N1CCC3,0.982
9,COc1ccc2c(c1OC)CN1CCc3cc4c(cc3C1C2)OCO4 (stereo not given) [Tetrahydroberberine THB],0.961
10,NCCc1c[nH]c2ccc(O)cc12 [Serotonin HCl],0.977
11,CN1CCN(c2cccc3[nH]c(=O)oc23)CC1 [Pardoprunox hydrochloride],1.03
12,CN1c2ccccc2C(NCCCCCCC(=O)O)c2ccc(Cl)cc2S1(=O)=O (stereo not given) [Tianeptine sodium],0.963
13,CCCN(CCC)C1CCc2cccc(O)c2C1 (stereo not given) [(?-8-Hydroxy-DPAT hydrobromide],1.16
14,NCCc1c[nH]c2ccc(C(N)=O)cc12 [5-Carboxamidotryptamine maleate],1.1
15,Clc1ccc(C(OCCN2CCCCC2)c2ccccc2)cc1 (stereo not given) [Cloperastine hydrochloride],0.924
16,NCCc1c[nH]c2ccccc12 [Tryptamine],1.08
17,"O=[N+]([O-])c1ccc2nc(N3CCNCC3)ccc2c1 [Quipazine,6-nitro-,maleate]",1.04
18,C=C[C@H]1CN2CC[C@@]3(C(=O)Nc4ccccc43)[C@@H]2C[C@@H]1/C(=C\OC)C(=O)OC [Isocorynoxeine],0.677
19,COc1ccc(C(CN(C)C)C2(O)CCCCC2)cc1 (stereo not given) [Venlafaxine hydrochloride],1.06
20,CN1C(=O)COc2c(C(=O)NC3CN4CCC3CC4)cc(Cl)cc21 (stereo not given) [Azasetron hydrochloride],1.44
